The test system of this assay is P. falciparum stage V gametocytes. Further details: BacTiter-Glo ATP luminescence viability of purified stage V gametocytes in 384-well plates, per cent inhibition versus DMSO. The note with it: 48 h, 5 µM, inhibitor.

Where two headings read alike, the source gives them in different places. About 3,200 (25%) of roughly 13,000 compounds showed an effect of 50% or more. This is one part of the list. Peptide text beside a SMILES is read from it. * marks the point of attachment. Octanoyl = CCCCCCCC(=O)*

In general, % Inhibition refers to the change of the read-out against control, counted positive when it falls. Turning to `COc1cccc2cc(C(=O)N[C@@H](CC(C)C)C(=O)N[C@H](C=NNC(=O)OC(C)(C)C)Cc3ccccc3)oc12` [TCMDC-136073], the “% Inhibition” value worked out at -20.59%. Regarding `CCN(CC)CCN1C(=O)c2oc3ccc(Cl)cc3c(=O)c2C1c1ccc(SC)cc1` (stereo not drawn) [TCMDC-124623], the “% Inhibition” value was 3.621%.

For `CC(=O)Nc1ccc(S(=O)(=O)N2CCN(c3nc(NC4CCCC4)c4ccccc4n3)CC2)cc1` [TCMDC-123869], the “% Inhibition” value is recorded as 2.309%.

Take `CCc1cc(-c2n[nH]c(C(F)(F)F)c2-c2ccccc2)c(O)cc1OC` [TCMDC-123700]: the “% Inhibition” value came to 70.95%.

Turning to `CC(=O)c1sc(NC(=O)Nc2ccc(C)cc2C)nc1C` [TCMDC-124895], the “% Inhibition” value was -9.928%. For `CC(=O)Nc1ccc(C(=O)Nc2ccc(-c3cccc(-c4nc5ccccc5[nH]4)c3)cc2)cn1` [TCMDC-136819], the “% Inhibition” value came out at -15.84%.

As to `Cc1cccc2[nH]c(-c3cccc(-c4cccc(NC(=O)Cc5cnc[nH]5)c4)c3)nc12` [TCMDC-136950], the “% Inhibition” value is reported as -8.646%. For the compound `N#Cc1ccc(C(=O)Nc2cc(-c3cccc(O)c3)cc3[nH]ncc23)cc1` [TCMDC-134118], the “% Inhibition” value came to 16.86%. Consider `CCCCCCCC(=O)N[C@@H](Cc1ccccc1)C(=O)N[C@H](C(=O)O)C(C)C` [TCMDC-139536] (Octanoyl-Phe-Val-OH), for which the “% Inhibition” value came out at 1.099%.

As to `C#CCCOc1ccc2ccccc2c1CNCCCCCCNCc1c(OCCC#C)ccc2ccccc12` [TCMDC-137832], the “% Inhibition” value was 106.3%. For the compound `CC(C)COc1ccc(Cl)cc1Cc1nc(-c2nc3ccc(CN4CCCCC4)cc3[nH]2)co1` [TCMDC-136811], the “% Inhibition” value is listed as -22.76%. For `Cc1[nH]c(C)c(-c2ccc(Br)cc2)c(=O)c1Br` [TCMDC-137537], the “% Inhibition” value stood at 28.95%. With `CCCN(CCC)CCOc1ccc(C(O)(C#CC(O)(c2ccc(OCCN(CCC)CCC)cc2)c2cccc(Cl)c2)c2cccc(Cl)c2)cc1` (stereo not drawn) [TCMDC-137200], the “% Inhibition” value worked out at 105.4%.

As to `COc1ccccc1N1CCN(Cc2c(O)ccc3cc(Br)ccc23)CC1` [TCMDC-123565], the “% Inhibition” value is on record as 17.32%.

In the case of `Oc1c(Cl)cc(-c2ccccc2)cc1CNC1CCCCC1` [TCMDC-137170], the “% Inhibition” value is reported as -21.36%. `Nc1ccc(-c2cc(Cl)cc(Cl)c2)cc1-c1cc2ccccc2[nH]1` [TCMDC-139051]: the “% Inhibition” value is reported as -15.54%. On to `O=C(Nc1nc(-c2ccccn2)cs1)c1ccc(S(=O)(=O)N2CCc3ccccc32)cc1` [TCMDC-125432], for which the “% Inhibition” value worked out at 10.03%.

For the compound `N/C(=N\c1ncccn1)Nc1cccc(Cc2ccccc2)n1` [TCMDC-138948], the “% Inhibition” value is reported as -9.706%. As for `Clc1cccc(CNC2CCN(CC3CCCCC3)CC2)c1` [TCMDC-141659], the “% Inhibition” value worked out at 7.676%. The same measure, in the same setting: with `c1ccc(Oc2ccc(Nc3ccnc4cc(-c5ccc(CNCCN6CCOCC6)o5)ccc34)cc2)nc1` [TCMDC-138423] the figure was -53.28%. With `CC(C)CCn1c(Sc2ccc(C#N)c([N+](=O)[O-])c2)nnc1-c1ccccc1Cl` [TCMDC-135615], the “% Inhibition” value amounted to 17.65%.

For `CCN1CCN(c2ccc(Nc3c4ccccc4nc4ccccc34)cc2)CC1` [TCMDC-124255], the “% Inhibition” value is on record as 96.72%. On the same count and under the same terms, with `C=CCn1c(=N)n(CC(O)c2ccc(Cl)c(Cl)c2)c2ccccc21` (stereo not drawn) [TCMDC-125726] the figure was 57.07%; with `CCOc1cc(/C=N/Nc2nc3ccccc3[nH]2)ccc1OCc1ccc([N+](=O)[O-])cc1` [TCMDC-124191], -53.42%. Take `CC1(C)N=C(N)N=C(N)N1OCOc1cc(Cl)c(Cl)cc1Cl` [TCMDC-131783]: the “% Inhibition” value is on record as 42.76%. Take `O=C(NC(c1ccc(Cl)cc1)c1ccc2cccnc2c1O)c1ccccc1` (stereo not drawn) [TCMDC-123829]: the “% Inhibition” value is reported as -93.03%. As to `CN(C)CCCOc1cccc(NC(=O)Nc2ccc(-c3ccccc3)cc2)c1` [TCMDC-139539], the “% Inhibition” value was -65.39%. In the case of `CCCCCCCCOc1c(OCC)cc(Cc2cnc(N)nc2N)cc1OCC` [TCMDC-137175], the “% Inhibition” value was -7.172%.

Consider `CCCOc1cc(NC(=O)Nc2ccnc3ccccc23)cc(OCCC)c1` [TCMDC-139491], for which the “% Inhibition” value is given as 3.955%. As for `N#Cc1cccc(C(=O)Nc2cccc(-c3ccc(CN4CCCC4)cc3)c2)c1` [TCMDC-132650], the “% Inhibition” value was determined as 24.3%. In the case of `COc1ccccc1CCNc1nc(C)cc(N[C@@H](Cc2ccccc2)C(=O)NCCCOC(C)C)n1` [TCMDC-134861], the “% Inhibition” value is recorded as 55.12%. Turning to `CCN1CCC(N(Cc2ccc(-c3ccc(Cl)cc3)cc2)C(=O)Cn2c(CCc3cccc(F)c3F)cc(=O)c3ccccc32)CC1` [TCMDC-141358], the “% Inhibition” value is reported as 109.7%. For the compound `CC=Cc1cc(Cc2cnc(N)nc2N)cc(CCC)c1OC` [TCMDC-137634], the “% Inhibition” value is -1.983%. With `CNC(=O)c1cc(S(=O)(=O)N2CCN(c3ccccn3)CC2)cs1` [TCMDC-124847], the “% Inhibition” value is 78.13%.

Turning to `CC(C)(C)CNCC(C)(C)c1nc(-c2ccc(Cl)c(O)c2)c(-c2ccncc2)[nH]1` [TCMDC-140549], the “% Inhibition” value is recorded as -40.13%.

Turning to `CCOc1cc(C(=O)NC2CCN(Cc3ccccc3)CC2)ccc1-c1nc2cc(Cl)c(Cl)cc2[nH]1` [TCMDC-140080], the “% Inhibition” value is on record as -6.754%. `CCC(CC(NCCCCNC(=O)c1ccc(NC(=O)c2ccc(Cl)cc2)cc1)c1ccccc1)c1ccccc1OC` (stereo not drawn) [TCMDC-138579]: the “% Inhibition” value (% Inhibition) is 48.18%. Consider `CCOc1ccc(-c2nonc2NC(=O)c2ccccc2)cc1OCC` [TCMDC-125199], for which the “% Inhibition” value stood at 91.48%. Turning to `CN(Cc1cccc(F)c1)C1CCN(c2cc(NC(=O)c3cccc(F)c3)ccn2)CC1` [TCMDC-135015], the “% Inhibition” value is on record as -7.193%. Turning to `O=C(Nc1ccc(-c2cccc(CN3CCC(O)CC3)c2)cc1)c1cccc(Cl)c1` [TCMDC-132665], the “% Inhibition” value is given as -3.105%. Take `Cc1cc2ccc(/C=C/C(=O)NC3CCC(CCN4CCc5ccc(C#N)cc5CC4)CC3)cc2[nH]1` (stereo not drawn) [TCMDC-139668]: the “% Inhibition” value came out at -29.35%. As for `COc1ccc(-c2nc(NC(=O)Cc3ccc4c(c3)OCCO4)sc2C)cc1` [TCMDC-124374], the “% Inhibition” value is 41.12%. Consider `Cc1cc(N2CCCC2)nc(Nc2ccc(NC(=O)c3ccccc3F)cc2)n1` [TCMDC-124710], for which the “% Inhibition” value is -34.77%.

On to `CCC(CO)NCC(O)Cn1c2ccc(Cl)cc2c2cc(Cl)ccc21` (stereo not drawn) [TCMDC-125711], for which the “% Inhibition” value is given as 55%. As to `COc1ccc2nccc(NCC3(O)CCN(CC(O)c4ccc5c(c4)NC(=O)CS5)CC3)c2n1` (stereo not drawn) [TCMDC-141462], the “% Inhibition” value is given as 18.04%. For `O=C1c2ccccc2-n2c1nc1ccccc1c2=O` [TCMDC-125859], the “% Inhibition” value is reported as -11.25%.

Regarding `O=C(NC1CCC(N2CCC3(CC2)C(=O)NCN3c2ccccc2)CC1)c1cc2ccccc2[nH]1` (stereo not drawn) [TCMDC-132886], the “% Inhibition” value came to 76.36%. On to `CC1CCCN(S(=O)(=O)c2cc(Br)cc3c2N(C(=O)C2CC2)CC3)C1` (stereo not drawn) [TCMDC-123872], for which the “% Inhibition” value is on record as 16.45%. On to `Cc1cccc2nc(-c3ccc(-c4cccc(NC(=O)COc5ccccc5C(N)=O)c4)s3)[nH]c12` [TCMDC-132133], for which the “% Inhibition” value turned out to be 0.7486%. `O=C1C(c2ccccc2)=C(Nc2ccc(Cl)cc2)c2ccccc21` [TCMDC-125493]: the “% Inhibition” value is recorded as 32.25%. Take `O=C(Nc1cc(F)c(F)c(-c2cccnc2)c1)N1CCc2cc(Cl)c(Cl)cc21` [TCMDC-139065]: the “% Inhibition” value was found to be 25.18%. On to `CCC(C)CN1CCN(c2ccc(NC(=O)c3cccs3)cc2)C(C)C1` (stereo not drawn) [TCMDC-134996], for which the “% Inhibition” value was 6.92%. Same read-out and setting: the value for `CCN(c1ccccc1)S(=O)(=O)c1ccc(NC(=O)c2cc(-c3cc(C)ccc3O)n[nH]2)cc1` [TCMDC-124308] was 51.8%.

For `O=C(Nc1ccc(OC2CCN(Cc3ccc(F)cc3)CC2)c(Cl)c1)c1cccs1` [TCMDC-133746], the “% Inhibition” value is recorded as 32.62%. As for `CCCCn1c(C)c(C(=O)OCC)c2cc(OC(C)=O)c(Br)cc21` [TCMDC-125582], the “% Inhibition” value is -26.36%. `Cc1ccc(C2(CN3CCC(NC(=O)c4[nH]ncc4Cl)CC3)CCCCC2)cc1` [TCMDC-124838]: the “% Inhibition” value was 29.65%. The same measure, in the same setting: the value for `COc1ccc(C(=O)C2CC2CN2CC=C(c3c[nH]c4ccc(OC)nc34)CC2)cc1` (stereo not drawn) [TCMDC-136873] was 84.74%. For `CN1CCN(CC(=O)Nc2ccc(-c3cccc(-c4nc5ccc(F)cc5[nH]4)c3)cc2)CC1` [TCMDC-136973], the “% Inhibition” value is reported as -61.95%. For `Cc1cc(CNC(c2ccccc2)C2CCC2)cc(C)c1O` (stereo not drawn) [TCMDC-134518], the “% Inhibition” value is -25.25%. `COc1cc(NC(=O)/C=C/c2cc(F)cc(F)c2F)cc(OCCN2CCN(CCN3CCOCC3)CC2)c1` [TCMDC-140930]: the “% Inhibition” value is listed as -13.83%. Same read-out and setting: the value for `CCCCCCN1CCN(Cc2cccc(NC(=O)c3cc4ccccc4o3)c2)CC1` [TCMDC-134620] was -12.01%; that for `COCCN(C(=O)Cc1cccs1)C(C(=O)NCc1ccc(OC)cc1)c1ccc(C(C)C)cc1` (stereo not drawn) [TCMDC-125625] was -2.779%; that for `COc1ccc(C(=O)CCC(=O)N(Cc2ccc(-c3ccc(CNCCc4ccc(S(C)(=O)=O)cc4)cn3)cc2)Cc2ccc3c(c2)OCO3)cc1F` [TCMDC-141514] was 67.48%. Same read-out and setting: with `O=C(Nc1cc(Cl)cc(Cl)c1)c1cnn(-c2ccc(F)cc2)c1C1CCNCC1` [TCMDC-124410] the figure was 50.02%. As for `CC(C)(C)c1ccc(CNCC(C)(C)c2nc(-c3ccc(Cl)c(O)c3)c(-c3ccnc(N)n3)[nH]2)cc1` [TCMDC-141165], the “% Inhibition” value is 3.988%. For the compound `COc1ccc2ncc(F)c(CCN3C[C@H](CNCc4cc(F)c5c(c4)NC(=O)CO5)[C@H](O)C3)c2n1` [TCMDC-136203], the “% Inhibition” value was 28.74%.

For the origin of these results see publication PMC4552634, “A New Set of Chemical Starting Points with Plasmodium falciparum Transmission-Blocking Potential for Antimalarial Drug Discovery” (PLoS ONE, 2015).
